# Beta apoptosis: blocks beta cell apoptosis; 0.8% of 300,000 active; protection from apoptosis, % (concentration not given with the values); INS-1E cytokine-induced death, ATP luminescence, 48 h; percent of positive-control rescue, neutral wells zero;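 active = Every replicate reaches about 75%, or at least half do and their mean reaches it too, limit read from the data; inconclusive = At least half of replicates reach the limit but their mean does not; inactive = Under half of replicates reach the limit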;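 also: higher means more ATP so stronger rescue from cytokine killing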
# aSyn UTR inh: MLPCN primary screen, SNCA 5' untranslated region | alpha-synuclein 5'UTR reporter, inhibitor activity | inhibition, % (tested at 7.5 µM) | 0.82% of 300,000 active; in the data active = inhibition above about 60%; inconclusive = no clear call, values can overlap the other calls;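 also: H4 neuroglioblastoma cells stably carrying SNCA 5'UTR luciferase fusion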
# CSC inhib: blocks cancer stem cells; cancer stem cell-like cells viability, luminescence; inhibition, % at 7.5 µM; 1.1% of 300,000 active; AID 2717; in the data active = inhibition above about 75%; inconclusive = no clear call, values can overlap the other calls; tested in HMLE shEcad cells
# Mdm2-MdmX inh: inhibitors of human Mdm2/MdmX interaction; inhibition, % at 8 µM; 3% of 330,000 active; O15151+Q00987; SaOS-2 split-luciferase Mdm2/MdmX complementation, luminescence;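 active = inhibition of at least 50% at 8 µM in the primary screen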
# Target sequence (O15151 whole entry, looked up): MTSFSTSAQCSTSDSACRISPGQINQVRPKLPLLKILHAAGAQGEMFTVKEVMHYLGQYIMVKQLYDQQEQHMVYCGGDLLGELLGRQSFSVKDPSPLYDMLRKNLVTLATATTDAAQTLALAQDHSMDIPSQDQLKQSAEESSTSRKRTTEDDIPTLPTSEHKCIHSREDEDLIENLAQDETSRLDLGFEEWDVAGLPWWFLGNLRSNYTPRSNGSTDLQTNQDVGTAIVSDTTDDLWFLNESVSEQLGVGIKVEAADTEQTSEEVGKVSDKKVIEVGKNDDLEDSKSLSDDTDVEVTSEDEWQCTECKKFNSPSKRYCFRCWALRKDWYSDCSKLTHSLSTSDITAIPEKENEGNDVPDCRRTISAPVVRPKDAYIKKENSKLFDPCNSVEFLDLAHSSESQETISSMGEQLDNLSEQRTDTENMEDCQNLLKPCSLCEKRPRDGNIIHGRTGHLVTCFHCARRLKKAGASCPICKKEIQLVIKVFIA
# Target sequence (Q00987 whole entry, looked up): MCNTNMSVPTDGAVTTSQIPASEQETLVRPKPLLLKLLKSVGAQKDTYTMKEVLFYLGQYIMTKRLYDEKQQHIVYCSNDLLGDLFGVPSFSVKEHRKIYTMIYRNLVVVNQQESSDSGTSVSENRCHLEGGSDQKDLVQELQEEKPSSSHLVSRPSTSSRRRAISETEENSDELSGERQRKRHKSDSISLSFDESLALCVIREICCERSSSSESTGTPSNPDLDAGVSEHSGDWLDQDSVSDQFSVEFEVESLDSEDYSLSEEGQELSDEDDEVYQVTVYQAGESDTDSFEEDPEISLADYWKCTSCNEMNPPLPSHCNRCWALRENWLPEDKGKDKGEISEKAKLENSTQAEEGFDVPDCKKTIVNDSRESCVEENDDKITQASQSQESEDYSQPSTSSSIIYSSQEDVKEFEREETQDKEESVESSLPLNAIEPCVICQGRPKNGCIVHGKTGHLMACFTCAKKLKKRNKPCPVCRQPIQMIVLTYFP
# Bfl-1 A1 inh: inhibitors of the anti-apoptotic protein A1, read as caspase activation; MEF A1-2A-BIM cells, Caspase-Glo 3/7 luminescence, 3 h; percent of clofoctol response, vehicle zero; caspase activation, % (no concentration beside the values); 0.066% of 330,000 active; AID 2462;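 active = over half of replicate activation scores above 10%, or exactly half above 10 with the replicate mean above 10; inconclusive = replicate mean below 10 yet half the replicates above 10; inactive = over half of replicates below 10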
# Mdm2-MdmX conf: confirmation of human Mdm2/MdmX interaction inhibitors; shares compounds with Mdm2-MdmX inh; Mdm2-MdmX binding, luminescent assay; inhibition, % at 8 µM; 55% of 10,000 active; AID 489028; in the data active = inhibition above about 40%
# FLuc counter: counter-screen for Mdm2/MdmX inhibitors: full-length luciferase; shares compounds with Mdm2-MdmX inh; SaOS-2 full-length luciferase counterscreen, luminescence; inhibition, % at 8 µM; 77% of 6,200 active;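 active = mean inhibition at 8 µM reaching about 37%, which flags the compound as non-specific, limit read from the data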;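 also: p53-null SaOS-2 cells with luciferase driven by a doxycycline-inducible promoter; compound on cells about two nights before reading with doxycycline added after day one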
# Numbers stand for hits; i = inactive; ? = inconclusive; nt = no result given. Hits are enriched below; roughly 4.1% of the tested compounds scored in any of these assays.
SMILES,Beta apoptosis,aSyn UTR inh,CSC inhib,Mdm2-MdmX inh,Bfl-1 A1 inh,Mdm2-MdmX conf,others
CCOC(=O)C(O)(c1ccc(N(C)C(=O)COc2ccccc2)cc1)C(F)(F)F (stereo not given),i,i,i,i,i,nt,
COC(=O)C1=C(c2ccc(-c3ccccc3)c(F)c2)C[C@@H]2CC[C@H]1N2C(=O)NCC1CC1,i,nt,i,i,i,nt,
Cc1ccc(CNCCc2ccccc2F)cc1,i,i,i,i,i,nt,
COc1ccc(-c2cc(-c3ccccc3)[n+](C)c(-c3ccccc3)c2)cc1,109.3,i,i,54.9,i,i,FLuc counter=52.3
O=P(Nc1cccnc1)(Oc1ccccc1Cl)Oc1ccccc1Cl,i,i,i,i,i,nt,
CCOc1cc(C2C(C#N)=C(N)Oc3c2c(=O)oc2ccccc32)ccc1OC(=O)c1cccs1 (stereo not given),i,i,i,i,i,nt,
CC(C)(O)C(=O)Nc1ccc([N+](=O)[O-])c(C(F)(F)F)c1,i,nt,i,i,i,nt,
O=c1[nH]c(O)c(N=Nc2ccc(SC(F)F)cc2)c(=O)[nH]1,i,i,i,i,i,nt,
COC(=O)C(O)(c1ccc(N=Cc2ccccc2O)c(C)c1)C(F)(F)F (stereo not given),i,i,i,i,i,nt,
CC1(C)C[C@H]2C=C(C=O)[C@]3(C=O)C[C@]3(C)[C@H]2C1,105,117,i,100,i,100,FLuc counter=i
O=c1[nH]c(=O)n(-c2cccc3ccccc23)c(O)c1/C=N/N1CCCCCC1,i,i,i,i,i,nt,
CCOC(=O)C1(c2ccccc2)CCN(CCC(C#N)(c2ccccc2)c2ccccc2)CC1,nt,i,i,63,i,i,
COC(=O)C1=C(c2ccc(OCc3ccccc3)cc2)C[C@@H]2CC[C@H]1N2C(=O)NCc1cccc(OC)c1,i,nt,i,i,i,nt,
Cc1ccc(C[n+]2c(-c3ccc(C)cc3)cc(-c3ccc(C)cc3)cc2-c2ccc(C)cc2)cc1,118,95,i,100,i,98,FLuc counter=i
C[C@]12CC[C@H](O)C[C@H]1CC[C@@H]1[C@@H]2CC[C@]2(C)[C@@H](C3=CC(=O)OC3)CC[C@]12O,i,nt,95.2,75.4,?,73.3,FLuc counter=52.8
C#C[C@]1(O)CC[C@H]2[C@@H]3CCC4=Cc5nc6nc7ccccc7n6cc5C[C@]4(C)[C@H]3CC[C@@]21C,i,nt,i,54.8,i,i,
NC(=O)c1c(NC(=O)c2ccc(S(=O)(=O)N(CCCl)CCCl)cc2)sc2c1CCCCC2,i,nt,i,nt,i,nt,
CN1C(=O)C2C[C@@]3(Br)c4ccccc4N(OOSc4ccccc4)[C@H]3N2C(=O)[C@@H]1Cc1ccccc1 (stereo not given in full),i,i,nt,i,i,nt,
COC(=O)C1=C(c2ccc(Cl)c(C(F)(F)F)c2)C[C@@H]2CC[C@H]1N2C(=O)NC1CCCCC1,i,nt,i,i,i,nt,
C[C@]12CCC3C(CC[C@H]4C[C@@H](O)CC[C@]34C)[C@H]1C=CC2=O (stereo not given in full),i,nt,i,i,i,nt,
Cc1ccc2c(c1)C1CN(C)CCC1N2C(=O)Nc1cccc(C(F)(F)F)c1 (stereo not given),i,i,i,55,i,i,FLuc counter=65
Cc1c(O)ccc(C(=O)CN2CC(C)OC(C)C2)c1O (stereo not given),i,i,i,i,i,nt,
C[C@]12CC[C@H](O)C[C@H]1CC[C@@H]1[C@@H]2C[C@@H](O)[C@]2(C)[C@@H](C3=CC(=O)OC3)CC[C@]12O,i,nt,84.4,72.7,i,72.9,FLuc counter=i
CC(C)(C)c1ccc(O)c(N=Cc2c(O)ccc3ccccc23)c1,nt,i,i,50,i,i,
Cc1cc(OCC(=O)N[C@H](C(=O)O)c2ccccc2)c2c3c(c(=O)oc2c1)CCC3,i,i,i,i,i,nt,
O=C1CC(N2CCC(n3c(=O)[nH]c4ccccc43)CC2)C(=O)N1c1ccc(F)cc1 (stereo not given),i,i,i,i,i,nt,
Cc1ccc(-c2cc(-c3ccc(C)cc3)[n+](-c3ccc(C(=O)O)cc3)c(-c3ccc(C)cc3)c2)cc1,i,i,i,i,i,nt,
COC(=O)C1=C(c2ccc(F)cc2OCc2ccccc2)C[C@@H]2CC[C@H]1N2C(=O)N1CCC(O)(c2ccc(Cl)cc2)CC1,i,nt,nt,68.6,i,i,
COC(=O)c1cn(C(=O)c2cccc3ccccc23)c2ccccc12,i,i,i,64,i,56,FLuc counter=53
